Results filed as inconclusive are left out. Calls of active or inactive are those of the source. Unless noted, calls come from the whole dose curve; as a rule, active = well fitted curve in the direction sought with a large enough effect in the repeat runs; inconclusive = weak or mixed curves; inactive = no such curve, though single readings can be large; an effect the other way counts as inactive or inconclusive.
Columns and labels:
[1] = qHTS assay to identify small molecule antagonists of the estrogen related receptor (ERR) signaling pathway from Tox21 library - cell viability counter screen (AID 1224834); note: nearly all actives have a fitted effect of over 30% in size
In short: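 Viability readout (CellTiter-Fluor fluorescence, 30 min at 37 C) multiplexed with the ERR assay; cells treated 17.5 h at 37 C with compounds delivered in DMSO.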

[2] = molecular target: Luciferin 4-monooxygenase (Photinus pyralis) (UniProt P08659); assay: qHTS assay to identify small molecule inhibitors of firefly luciferase (AID 1224835); note: nearly all actives have a fitted effect of over 25% in size; note: potency is the fitted concentration of half-maximal effect; for activity change, negative = inhibition: series mostly up to about 120 µM
In short: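 Inhibition of purified Photinus luciferase is measured by luminescence. Substrate levels (D-luciferin, ATP) sit at their KM values. Each compound is tested in a concentration series.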

[3] = qHTS assay to identify small molecule agonists of the constitutive androstane receptor (CAR) signaling pathway - cell viability counter screen (AID 1224836); note: series mostly up to about 92 µM; nearly all actives have a fitted effect of over 45% in size
In short: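 Cells were seeded and incubated 4 hrs. Compounds were added across 15 concentrations together with PK11195 at 0.75 uM final. Plates were incubated 23 hrs at 37 C. CellTiter-Fluor was added and fluorescence measured.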

[4] = qHTS assay to identify small molecule antagonists of the constitutive androstane receptor (CAR) signaling pathway - cell viability counter screen (AID 1224837); note: series mostly up to about 92 µM; nearly all actives have a fitted effect of over 45% in size
In short: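 Fluorescence from CellTiter-Fluor served as the viability signal. Human hepatoma HepG2 cells stably bearing hCAR and CYP2B6-2.2kb received compound plus CITCO (50 nM final) for 23 hr.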

[5] = molecular target: Nuclear receptor subfamily 1 group I member 3 (Homo sapiens) (UniProt Q14994); assay: qHTS assay to identify small molecule antagonists of the constitutive androstane receptor (CAR) signaling pathway (AID 1224838);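 note: HepG2 cells stably expressing hCAR with CYP2B6 luciferase reporter stimulated by CITCO; nearly all actives have a fitted effect of over 40% in size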
In short: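 Quantitative HTS in double-stable HepG2-CYP2B6-hCAR cells. After 4 h plating, cells get compound (15 concentrations) and CITCO at 50 nM final, incubate 24 h at 37 C, then ONE-Glo luminescence is read.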

[6] = molecular target: Nuclear receptor subfamily 1 group I member 3 (Homo sapiens) (UniProt Q14994); assay: qHTS assay to identify small molecule agonists of the constitutive androstane receptor (CAR) signaling pathway (AID 1224839); note: nearly all actives have a fitted effect of over 15% in size; note: potency is the fitted concentration of half-maximal effect;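 for activation: HepG2 cells stably carrying human CAR and a CYP2B6 luciferase reporter; series mostly up to about 92 µM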
In short: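 Cells were plated and incubated 4 hrs, then dosed with compounds at 15 concentrations. PK11195 was added to 0.75 uM final. After 24 hrs at 37 C, luciferase luminescence was measured.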

[7] = qHTS assay to identify small molecule antagonists of the estrogen related receptor signaling pathway with the pleiotropic PPARgamma coactivator (PGC) from Tox21 10K library - cell viability counter screen (AID 1224840; active = well fitted cell-killing curve with a large enough effect in the repeat runs, not every such curve was filed as active; note: nearly all actives have a fitted effect of over 40% in size)
In short: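 Compounds in DMSO, alongside positive and negative controls, were pinned onto PGC/ERR cells (2,000 per well). Exposure lasted 17.5 hours at 37 C, followed by a 30-minute CellTiter-Fluor incubation and fluorescence reading.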

[8] = qHTS assay to identify small molecule antagonists of the estrogen related receptor signaling pathway with the pleiotropic PPARgamma coactivator (PGC) from Tox21 10K library (AID 1224841; call rule not given here; note: series mostly up to about 92 µM; actives are mostly falling curves and most rising ones were filed inactive; nearly all actives have a fitted effect of over 50% in size)
In short: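 Compound exposure ran 18 hours at 37 C in PGC/ERR cells (2,000/well) that had first rested 6 hours in a 37 C/5% CO2 incubator. Luciferase activity was then detected with One-Glo after a 30-minute room-temperature step.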

[9] = qHTS assay to identify small molecule agonists of the estrogen related receptor signaling pathway with the pleiotropic PPARgamma coactivator (PGC) from Tox21 10K library (AID 1224842); note: nearly all actives have a fitted effect of over 15% in size
In short: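 Luminescence from One-Glo (30 min, room temperature) measured after PGC/ERR cells had 18 h at 37 C with pinned compound (23 nL in DMSO). Cells had been seeded at 2,000 per well and pre-incubated 6 h.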

[10] = molecular target: Thyrotropin receptor (Homo sapiens) (UniProt P16473); assay: qHTS assay to identify small molecule agonists of the thyroid stimulating hormone receptor (TSHR) signaling pathway (AID 1224843; calls by dose curve; note: nearly all actives have a fitted effect of over 45% in size; note: potency is the fitted concentration of half-maximal effect)
In short: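 Screening of the Tox21 10K collection used HEK293 cells engineered with TSHR at 800 cells per well. After a 30-min room-temperature compound exposure, HTRF cAMP reagents were added and fluorescence recorded 1 h later.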
% is set by controls: 0 for no effect and ±100 for the full control effect.

Chain of Luciferin 4-monooxygenase (Photinus pyralis) (P08659 whole entry, looked up): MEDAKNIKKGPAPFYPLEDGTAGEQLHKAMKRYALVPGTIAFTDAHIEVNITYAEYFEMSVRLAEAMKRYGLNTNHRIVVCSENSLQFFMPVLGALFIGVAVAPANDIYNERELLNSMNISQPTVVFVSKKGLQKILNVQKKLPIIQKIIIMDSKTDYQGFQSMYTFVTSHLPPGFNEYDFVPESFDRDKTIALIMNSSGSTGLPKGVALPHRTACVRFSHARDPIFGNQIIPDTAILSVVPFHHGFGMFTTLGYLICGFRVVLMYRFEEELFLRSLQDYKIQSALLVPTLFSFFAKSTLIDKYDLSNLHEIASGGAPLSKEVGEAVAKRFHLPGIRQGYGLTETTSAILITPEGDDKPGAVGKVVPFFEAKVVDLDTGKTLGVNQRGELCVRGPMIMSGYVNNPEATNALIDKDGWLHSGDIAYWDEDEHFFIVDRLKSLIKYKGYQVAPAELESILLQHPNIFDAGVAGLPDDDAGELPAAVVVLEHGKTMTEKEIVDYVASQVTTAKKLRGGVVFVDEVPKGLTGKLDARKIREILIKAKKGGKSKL
Chain of Thyrotropin receptor (Homo sapiens) (P16473 whole entry, looked up): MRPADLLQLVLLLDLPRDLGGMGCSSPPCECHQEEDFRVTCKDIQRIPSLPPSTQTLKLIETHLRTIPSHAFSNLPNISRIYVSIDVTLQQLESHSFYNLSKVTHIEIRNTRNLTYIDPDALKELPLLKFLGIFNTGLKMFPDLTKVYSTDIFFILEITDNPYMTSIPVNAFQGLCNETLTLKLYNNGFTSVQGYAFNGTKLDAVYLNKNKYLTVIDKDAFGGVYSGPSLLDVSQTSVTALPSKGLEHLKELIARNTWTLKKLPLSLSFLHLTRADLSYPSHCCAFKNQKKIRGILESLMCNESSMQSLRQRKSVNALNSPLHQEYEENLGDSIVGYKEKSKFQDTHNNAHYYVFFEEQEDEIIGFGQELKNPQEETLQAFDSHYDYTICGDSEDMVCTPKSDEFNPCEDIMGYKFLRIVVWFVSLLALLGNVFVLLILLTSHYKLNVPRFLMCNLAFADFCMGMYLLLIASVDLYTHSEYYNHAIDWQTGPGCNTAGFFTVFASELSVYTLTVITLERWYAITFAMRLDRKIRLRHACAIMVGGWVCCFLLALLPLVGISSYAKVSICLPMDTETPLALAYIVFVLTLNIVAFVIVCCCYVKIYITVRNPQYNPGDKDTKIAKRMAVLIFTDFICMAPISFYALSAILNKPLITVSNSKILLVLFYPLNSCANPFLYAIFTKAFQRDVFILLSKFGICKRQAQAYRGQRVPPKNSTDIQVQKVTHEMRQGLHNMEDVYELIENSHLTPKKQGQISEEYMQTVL
Chain of Nuclear receptor subfamily 1 group I member 3 (Homo sapiens) (Q14994 whole entry, looked up): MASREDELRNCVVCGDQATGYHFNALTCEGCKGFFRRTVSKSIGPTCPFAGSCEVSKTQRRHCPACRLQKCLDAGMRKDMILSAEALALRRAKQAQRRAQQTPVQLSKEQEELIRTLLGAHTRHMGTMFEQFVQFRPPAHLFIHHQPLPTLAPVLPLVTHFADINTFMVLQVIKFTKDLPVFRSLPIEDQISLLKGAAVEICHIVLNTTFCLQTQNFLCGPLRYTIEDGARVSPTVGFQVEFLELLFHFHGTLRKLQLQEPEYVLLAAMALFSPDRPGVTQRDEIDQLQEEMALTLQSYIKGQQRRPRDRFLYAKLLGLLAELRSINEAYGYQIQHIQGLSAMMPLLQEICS

CN(C)CCc1ccc(O)cc1
inactive: Potency [1] | Potency [2] | Potency [3] | Potency [4] | Potency [5] | Potency [6] | Potency [7] | Potency [8] | outcome [9] | Potency [10]

COc1ccc(C(=O)N2CCCC2=O)cc1
inactive: Potency [1] | Potency [2] | Potency [3] | Potency [4] | Potency [5] | Potency [6] | Potency [7] | Potency [10]

CS(=O)(=O)c1cc(C(F)(F)F)ccc1C(=O)c1cnoc1C1CC1
inactive: Potency [1] | Potency [2] | Potency [3] | Potency [4] | Potency [5] | Potency [6] | Potency [7] | Potency [8] | outcome [9] | Potency [10]

O=NN1CCCCC1
inactive: Potency [1] | Potency [2] | Potency [3] | Potency [4] | Potency [5] | Potency [6] | Potency [7] | Potency [10]

Nc1ccccc1Cl
inactive: Potency [1] | Potency [2] | Potency [3] | Potency [4] | Potency [5] | Potency [6] | Potency [7] | Potency [10]

CC1=C(C(=O)O)N2C(=O)[C@@H](N)[C@H]2SC1
inactive: viability change, negative = cytotoxic [1] 3.67% [at 19 µM] | activity change, negative = inhibition [2] -0.398% [at 23.6 µM] | viability change, negative = cytotoxic [3] 4.01% [at 19 µM] | activity change, negative = cytotoxicity [4] 0.992% [at 19 µM] | activity, negative = inhibition [5] 17.2% [at 19 µM] | activation [6] -1.84% [at 19 µM] | viability change, negative = cytotoxic [7] -5.15% [at 19 µM] | activity, negative = inhibition [8] 1.75% [at 19 µM] | activation [9] 0.483% [at 19 µM] | activation [10] 0.53% [at 19 µM]

C[C@]12CC[C@H]3[C@@H](CCC4=CC(=O)CC[C@@]43C)[C@@H]1CC[C@@H]2C(=O)O
inactive: Potency [1] | Potency [2] | Potency [3] | Potency [4] | Potency [5] | Potency [6] | Potency [7] | Potency [8] | outcome [9] | Potency [10]

CC1(C)C(=O)NC(=O)NC1=O
inactive: Potency [1] | Potency [2] | Potency [3] | Potency [4] | Potency [5] | Potency [6] | Potency [7] | Potency [8] | outcome [9] | Potency [10]

COc1cc(C[C@@H](C)N)c(OC)cc1C
inactive: Potency [1] | Potency [2] | Potency [3] | Potency [4] | Potency [5] | Potency [6] | Potency [7] | Potency [8] | outcome [9] | Potency [10]

COC(=O)c1ccccc1S(=O)(=O)NC(=O)N(C)c1nc(C)nc(OC)n1
inactive: Potency [1] | Potency [2] | Potency [3] | Potency [4] | Potency [5] | Potency [6] | Potency [7] | outcome [9]

CCN(CC)c1nc(C)cc(OP(=S)(OC)OC)n1
active: Potency [6] 48.6 µM
inactive: Potency [1] | Potency [2] | Potency [3] | Potency [4] | Potency [5] | Potency [7] | Potency [10]

CCOC(=O)C1(c2ccccc2)CCN(CCc2ccc(N)cc2)CC1
inactive: Potency [1] | Potency [2] | Potency [3] | Potency [4] | Potency [5] | Potency [6] | Potency [7] | outcome [9] | Potency [10]

O=C(Nc1ccccc1)c1ccccc1I
inactive: Potency [1] | Potency [2] | Potency [3] | Potency [4] | Potency [5] | Potency [7] | Potency [10]
active: Potency [6] 61.1 µM

CN1CCC(N(Cc2ccccc2)c2ccccc2)CC1
inactive: Potency [1] | Potency [2] | Potency [3] | Potency [4] | Potency [5] | Potency [6] | Potency [7]
active: Potency [10] 13.3 µM

CC(=O)[C@H]1CC[C@H]2[C@@H]3CC[C@H]4C[C@H](O)CC[C@]4(C)[C@H]3C(=O)C[C@]12C
inactive: Potency [1] | Potency [2] | Potency [3] | Potency [4] | Potency [5] | Potency [6] | Potency [7] | outcome [9]

O=NN1CCN(N=O)CC1
inactive: Potency [1] | Potency [2] | Potency [3] | Potency [4] | Potency [5] | Potency [6] | Potency [7] | Potency [8] | outcome [9] | Potency [10]

CCCSP(=S)(OCC)Oc1ccc(Cl)cc1Cl (stereo unspecified)
active: Potency [6] 27.3 µM
inactive: Potency [1] | Potency [2] | Potency [3] | Potency [4] | Potency [5] | Potency [7] | Potency [8] | outcome [9] | Potency [10]

[As]#[In]
inactive: Potency [1] | Potency [2] | Potency [3] | Potency [4] | Potency [5] | Potency [6] | Potency [7] | Potency [8] | outcome [9] | Potency [10]

CCCCc1ccc(O)cc1
inactive: Potency [1] | Potency [2] | Potency [3] | Potency [4] | Potency [5] | Potency [6] | Potency [7] | Potency [10]

O=C1OC(=O)C2C1C1(Cl)C(Cl)=C(Cl)C2(Cl)C1(Cl)Cl (stereo unspecified)
inactive: Potency [1] | Potency [2] | Potency [3] | Potency [4] | Potency [5] | Potency [6] | Potency [7] | Potency [10]

O=C(Cc1ccccc1)OCc1ccccc1
inactive: Potency [1] | Potency [3] | Potency [4] | Potency [5] | Potency [6] | Potency [7] | Potency [10]
active: Potency [2] 20.2 µM

CC(C)(C)C(=O)C(Oc1ccc(Cl)cc1)n1cncn1 (stereo unspecified)
inactive: Potency [1] | Potency [2] | Potency [3] | Potency [4] | Potency [6] | Potency [7]

ClCC(Cl)(Cl)Cl
inactive: Potency [1] | Potency [2] | Potency [3] | Potency [4] | Potency [6] | Potency [7]

CCOP(=O)(OCC)OP(=O)(OCC)OCC
inactive: Potency [1] | Potency [2] | Potency [3] | Potency [4] | Potency [5] | Potency [6] | Potency [7] | Potency [10]

CC(C)NCC(O)c1ccc(N)c(C#N)c1 (stereo unspecified)
active: Potency [10] 0.0021 µM
inactive: Potency [1] | Potency [2] | Potency [3] | Potency [4] | Potency [5] | Potency [7]

Clc1cccc(N2CCNCC2)c1
inactive: Potency [1] | Potency [2] | Potency [3] | Potency [4] | Potency [5] | Potency [6] | Potency [7] | Potency [10]

COP(=S)(OC)Oc1ccc(S(N)(=O)=O)cc1
inactive: Potency [1] | Potency [2] | Potency [3] | Potency [4] | Potency [5] | Potency [6] | Potency [7] | Potency [10]

CCC/C(=N\OCC)C1=C(O)CC(CC(C)SCC)CC1=O (stereo unspecified)
inactive: Potency [1] | Potency [2] | Potency [3] | Potency [4] | Potency [5] | Potency [7]
